Source: the antibiotic and cytotoxicity screens of Wong et al. (2023)
About 3,300 (8.5%) of roughly 39,000 compounds were called active. The entries come from a sample that favours actives as a whole.

system: HepG2; assay: cytotoxicity call (relative viability < 0.9); conditions: 10 µM

Row | Structure (SMILES) | cytotoxicity call
1 | CS(=O)(=O)Nc1ccc([N+](=O)[O-])cc1Oc1ccccc1 | inactive
2 | CCC(=O)N(C)C[C@H]1Oc2ncc(C#C[C@@H](C)O)cc2C(=O)N([C@@H](C)CO)C[C@H]1C | inactive
3 | C[C@@H]1CN([C@@H](C)CO)C(=O)c2cccc(NC(=O)Nc3cccc4ccccc34)c2O[C@@H]1CN(C)Cc1ccc(C(=O)Nc2ccccc2N)cc1 | inactive
4 | C[C@H](CO)N1C[C@H](C)[C@@H](CN(C)C(=O)Cc2ccccc2)OCCCC[C@H](C)Oc2ccc(NC(=O)Nc3ccc4c(c3)OCO4)cc2C1=O | inactive
5 | C[C@@H]1CN([C@H](C)CO)C(=O)c2cc(NS(=O)(=O)c3ccc(Cl)cc3)ccc2O[C@@H](C)CCCCO[C@@H]1CN(C)C(=O)NC1CCCCC1 | active
6 | COc1ccc(S(=O)(=O)N(C)C[C@@H]2Oc3ccc(NS(=O)(=O)c4ccccc4)cc3CC(=O)N([C@H](C)CO)C[C@@H]2C)cc1 | inactive
7 | Cc1ccc(S(=O)(=O)Nc2cccc3c2O[C@@H](CN(C)S(=O)(=O)c2ccccc2)[C@H](C)CN([C@@H](C)CO)C3=O)cc1 | inactive
8 | Cc1noc(C)c1NC(=O)Nc1ccc2c(c1)C(=O)N([C@@H](C)CO)C[C@H](C)[C@@H](CN(C)Cc1ccccc1)OCCCC[C@@H](C)O2 | inactive
9 | COCc1cc(C)nc2n[nH]c(N)c12 | active
10 | OCC1c2ccccc2-c2ccccc21 | inactive
11 | CC(C)[C@@H](N)c1nc2ccccc2[nH]1 | inactive
12 | C[C@@H]1CN([C@H](C)CO)C(=O)c2cc(NC(=O)CCCN(C)C)ccc2O[C@@H]1CN(C)C(=O)Nc1ccc2c(c1)OCO2 | inactive
13 | COc1ccc(NC(=O)N2C[C@H](O)COC[C@H]3O[C@@H](CC(=O)NC4Cc5ccccc5C4)CC[C@@H]32)cc1 | inactive
14 | C[C@@H]1CN([C@@H](C)CO)S(=O)(=O)c2ccc(C#CC3CC3)cc2O[C@H]1CN(C)Cc1ccccc1F | inactive
15 | Cc1noc(C)c1S(=O)(=O)Nc1ccc2c(c1)CC(=O)N([C@H](C)CO)C[C@H](C)[C@@H](CN(C)Cc1ccc(-c3ccccc3)cc1)O2 | active
16 | CC(C)CC#Cc1ccc2c(c1)O[C@@H](CN(C)C(=O)NC1CCCC1)[C@H](C)CN([C@@H](C)CO)S2(=O)=O | inactive
17 | C[C@H]1CN([C@@H](C)CO)C(=O)c2cccc(NC(=O)C3CCCCC3)c2O[C@H]1CN(C)Cc1ccc(Oc2ccccc2)cc1 | inactive
18 | CNCCCC1c2ccccc2C=Cc2ccccc21.Cl | active
19 | C[C@H](CO)N1C[C@H](C)[C@@H](CN(C)S(=O)(=O)c2ccc(Cl)cc2)OCCCC[C@H](C)Oc2ccc(NC(=O)Cc3ccccc3)cc2C1=O | active
20 | CCn1cc(C(=O)O)c(=O)c2ccc(C)nc21 | inactive

Row | Structure (SMILES) | cytotoxicity call
21 | CC(C)=CCC[C@](C)(O[C@@H]1O[C@H](CO[C@@H]2OC[C@@H](O)[C@H](O)[C@H]2O)[C@@H](O)[C@H](O)[C@H]1O)[C@H]1CC[C@]2(C)[C@@H]1[C@H](O)C[C@@H]1[C@@]3(C)CC[C@H](O[C@@H]4O[C@H](CO)[C@@H](O)[C@H](O)[C@H]4O)C(C)(C)[C@@H]3CC[C@]12C | inactive
22 | Cc1noc(C)c1S(=O)(=O)Nc1ccc2c(c1)CC(=O)N([C@@H](C)CO)C[C@H](C)[C@H](CN(C)C(=O)NC(C)C)O2 | inactive
23 | COc1ccc(NC(=O)Nc2ccc3c(c2)C(=O)N([C@@H](C)CO)C[C@@H](C)[C@H](CN(C)S(=O)(=O)c2ccc(C)cc2)OCCCC[C@H](C)O3)cc1 | inactive
24 | C[C@H]1CN([C@@H](C)CO)C(=O)c2cc(C#Cc3ccc(F)cc3)cnc2O[C@@H]1CN(C)Cc1ccccn1 | inactive
25 | Cc1ccc(-c2ccc3c(c2)O[C@@H](CN(C)C(=O)CN(C)C)[C@@H](C)CN([C@H](C)CO)S3(=O)=O)cc1 | inactive
26 | C[C@@H]1CCCCO[C@@H](CN(C)C(=O)Cc2ccccc2)[C@H](C)CN([C@H](C)CO)C(=O)c2cc(NC(=O)NC3CCCCC3)ccc2O1 | active
27 | COc1ccc(COC[C@]23Oc4ccccc4[C@H]([C@H]2CO[Si](C)(C)C(C)(C)C)N(C(=O)CC(C)=O)C(=O)N3C)cc1 | inactive
28 | COc1ccc([C@@H]([C@H](Cc2ccccc2)OC(C)=O)N2C[C@@H]3[C@H]([C@@H]2Cc2ccccc2)N(C)O[C@@]3(O)[C@@H](O)c2ccccc2)cc1 | inactive
29 | CO[C@H]1CN(C)C(=O)c2cc(NS(=O)(=O)CC(F)(F)F)ccc2OC[C@@H](C)N(Cc2cccnc2)C[C@@H]1C | inactive
30 | CN1C(=O)[C@@H](O)N(c2ccccc2)C1=O | inactive
31 | O=C(CCc1ccc(O)cc1)c1c(O)c([C@@H]2O[C@H](CO)[C@@H](O)[C@H](O)[C@H]2O)c(O)c([C@@H]2O[C@H](CO)[C@@H](O)[C@H](O)[C@H]2O)c1O | inactive
32 | C[C@@H]1CN([C@@H](C)CO)C(=O)c2cc(NC(=O)CCCN(C)C)ccc2O[C@H]1CN(C)C(=O)Nc1ccc2c(c1)OCO2 | inactive
33 | C[C@@](Cc1ccc(O)c(O)c1)(NN)C(=O)O | active
34 | COc1ccccc1C#Cc1cnc2c(c1)C(=O)N([C@@H](C)CO)C[C@@H](C)[C@@H](CN(C)C(=O)CC1CC1)O2 | inactive
35 | COc1ccc(C(=O)NCC#N)cc1 | inactive
36 | C[C@@H]1CCCCO[C@H](CN(C)C(=O)Nc2ccccc2)[C@H](C)CN([C@H](C)CO)C(=O)c2cc(NC(=O)Nc3ccc(C(F)(F)F)cc3)ccc2O1 | active
37 | C[C@@H]1CN([C@@H](C)CO)C(=O)c2cc(N(C)C)ccc2O[C@@H](C)CCCCO[C@@H]1CN(C)Cc1ccc(C(F)(F)F)cc1 | inactive
38 | Cn1nc(CN2CCCC2=O)c2c1CNC2 | inactive
39 | C[C@H](CO)N1C[C@H](C)[C@H](CN(C)C(=O)Nc2ccc3c(c2)OCO3)Oc2ccc(NC(=O)Nc3ccc(C(F)(F)F)cc3)cc2CC1=O | inactive
40 | C[C@@H]1CN([C@@H](C)CO)C(=O)c2cc(C#Cc3cccnc3)cnc2O[C@@H]1CN(C)Cc1ccc(F)cc1 | inactive
